Test results: PubChem BioAssay (NCATS)
Inconclusive results are not listed. Calls of active or inactive are those of the source. Unless noted, calls follow the shape of the dose curve; as a rule, active = well fitted curve in the direction sought with a large enough effect; inconclusive = small, poorly fitted or top-dose-only effect, or another doubt; inactive = no such curve, though single readings can be large; an effect the other way counts as inactive or inconclusive.

How the values were obtained:
[1] = NS1 protein of Zika virus - qHTS assay to identify small molecule inhibitors in human HEK 293 cells (AID 1347053); also: series mostly up to about 46 µM; nearly all actives have a fitted effect of over 55% in size
Outline: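 HEK 293; 20 h pre-culture, 37 C/5% CO2; cpd 1 h pre-infection; ZIKV MR766, MOI = 0.5, 24 h, 37 C; TR-FRET NS1 readout (two anti-NS1 Abs); norm. to no-virus vs infected.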

[2] = target: T1, Tyrosine-protein phosphatase non-receptor type substrate 1 (Homo sapiens) + Leukocyte surface antigen CD47 (Homo sapiens) (UniProt P78324+Q08722); assay: CD47-SIRPalpha protein protein interaction - HTRF assay qHTS validation (AID 1347058; active = well fitted curve in the direction sought with a large enough effect in the signal ratio, not every such curve was filed as active; the % refers to the signal ratio;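 also: recombinant soluble extracellular CD47 with His tag and biotinylated SIRPalpha domains; series mostly up to about 38 µM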)
Outline: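 TR-FRET read (Ch1/Ch2 ratio) of soluble extracellular CD47 and Avi-biotinylated SIRPalpha domains in PBS pH 7.4 with 0.05% IGEPAL; 7-point compound titration. Sequential 30 min room-temperature steps; non-biotinylated SIRPalpha as control inhibitor.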

[3] = target: T1, Tyrosine-protein phosphatase non-receptor type substrate 1 (Homo sapiens) + Leukocyte surface antigen CD47 (Homo sapiens); assay: CD47-SIRPalpha protein protein interaction - Alpha assay qHTS validation (AID 1347059);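 also: bead proximity luminescence from CD47 binding SIRPalpha after compound preincubation with SIRPalpha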
Outline: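 Binding is measured by AlphaScreen proximity: Ni-NTA acceptor beads capture His-CD47, streptavidin donor beads capture biotin-SIRPalpha. Each of three additions (SIRPalpha with compound, CD47, beads) incubates 30 min at room temperature protected from light.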

[4] = target: Parathyroid hormone/parathyroid hormone-related peptide receptor (Homo sapiens) (UniProt Q03431); assay: qHTS for PTHR1 Agonists: Optimization Screen against the NCGC LOPAC library (AID 1347079);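 also: GloSensor cAMP luminescence in HEK-293 GP2 cells expressing human PTHR1 with IBMX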
Outline: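 Agonist readout: GloSensor cAMP luminescence, read after 15 min at room temperature. HEK-293-derived GP2 line carries PTHR1; compounds tested as a titration for 1 hr at 37C in presence of IBMX. M-PTH (1-15) served as control.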

[5] = target: N-terminal Xaa-Pro-Lys N-methyltransferase 1 (Homo sapiens) (UniProt Q9BV86); assay: qHTS Assay for Inhibitors of N-terminal methyltransferase 1 (NTMT1): LOPAC validation of the NTMT1 SAHH-coupled ThioGlo3 Assay (AID 1347143);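 also: SAH from peptide methylation measured as thiol fluorescence via SAHH coupling and ThioGlo3; nearly all actives have a fitted effect of over 70% in size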; also: potency is read from the fitted curve at half-maximal effect
Outline: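 Inhibition of NTMT1 methylation of peptide SPKRIA is followed by converting SAH with SAHH and labelling the released thiol with ThioGlo3. Plates are read at 340/450nm before and 30 min after reagent addition, both at room temperature.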

[6] = system: Zika virus NS2B-NS3 protease (unlinked); assay: Optimization of GU AMC qHTS for Zika virus inhibitors: Unlinked NS2B-NS3 protease assay (AID 1347151); also: nearly all actives have a fitted effect of over 80% in size; also: potency is read from the fitted curve at half-maximal effect
Outline: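 Unlinked protease (25 nM final); buffer 10 mM Tris-HCl pH 8.0 + 0.01% Tween 20; AMC substrate; 15 min RT, dark; Δfluorescence normalized to no-inhibitor/no-enzyme controls; 4-parameter Hill fit.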

[7] = target: T1, Tyrosine-protein phosphatase non-receptor type substrate 1 (Homo sapiens) + Leukocyte surface antigen CD47 (Homo sapiens); assay: CD47-SIRPalpha protein protein interaction - LANCE assay qHTS validation (AID 1347057; active = well fitted curve in the direction sought with a large enough effect in the signal ratio, with a control signal flat, not every such curve was filed as active; the % refers to the signal ratio)
Outline: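 First, His-tagged CD47 and Eu-labelled anti-His antibody met the compound for 30 min; next, site-specifically biotinylated SIRPalpha was added for 30 min; finally streptavidin-APC was added before reading the TR-FRET ratio.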

Furin (Homo sapiens) = Furin (Homo sapiens) (UniProt P09958); assay: Furin counterscreen qHTS for Zika virus inhibitors (AID 1347149);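 also: purified recombinant full-length human furin enzyme at 5 nM; fluorescence gain from furin cutting a BOC-RVRR-AMC peptide substrate over 15 min; top concentration of the series differs between compounds; nearly all actives have a fitted effect of over 70% in size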
Outline: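 Fluorogenic cleavage of BOC-RVRR-AMC (2 microM final, Km ~15 µM) was monitored (ex 340, em 450 nm) at 37C after 15 min RT preincubation of 5 nM furin with compounds in HEPES pH 7.0 buffer with CaCl2 and Triton X-100. Percent inhibition was fitted to a 4-parameter Hill curve.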

[8] = system: Zika virus NS2B-NS3 protease (linked construct); assay: Confirmatory screen NINDS AMC qHTS for Zika virus inhibitors (AID 1347152); also: nearly all actives have a fitted effect of over 70% in size; also: potency is read from the fitted curve at half-maximal effect
Outline: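 Enzyme (1 nM, linked construct) was preincubated with compound for 15 minutes at room temperature in 10 mM Tris-HCl pH 8.0 with 0.01% Tween 20. Bz-Nle-Lys-Arg-Arg-AMC was then added to 10 microM, and AMC fluorescence was recorded immediately and after 15 minutes.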

[9] = system: Zika virus NS2B-NS3 protease (unlinked complex); assay: Confirmatory screen GU AMC qHTS for Zika virus inhibitors (AID 1347153); also: nearly all actives have a fitted effect of over 70% in size
Outline: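 Unlinked enzyme 25 nM, Tris pH 8.0/0.01% Tween 20; cpd 15 min RT, dark; + AMC substrate 10 µM (Km 18.3 µM); 340/450 nm read at t0 and 15 min; % inhibition → 4-param fit.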

Measured: Potency

T1 sequence (P78324 whole entry, looked up, the tested form may be a part): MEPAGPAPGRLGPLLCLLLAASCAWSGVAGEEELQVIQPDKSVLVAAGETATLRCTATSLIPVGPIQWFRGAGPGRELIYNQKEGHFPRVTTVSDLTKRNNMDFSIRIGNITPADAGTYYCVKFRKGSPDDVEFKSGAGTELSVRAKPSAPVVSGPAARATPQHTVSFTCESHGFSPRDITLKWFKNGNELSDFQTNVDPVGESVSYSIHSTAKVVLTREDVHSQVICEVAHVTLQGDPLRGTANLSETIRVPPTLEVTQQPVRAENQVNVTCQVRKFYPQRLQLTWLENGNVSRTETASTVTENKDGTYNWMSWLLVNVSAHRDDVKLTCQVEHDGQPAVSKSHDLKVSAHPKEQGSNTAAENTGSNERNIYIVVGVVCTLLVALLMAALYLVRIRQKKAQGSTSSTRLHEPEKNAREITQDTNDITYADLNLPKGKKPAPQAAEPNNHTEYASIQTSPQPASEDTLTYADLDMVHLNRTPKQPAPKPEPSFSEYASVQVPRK
T1 sequence (Q08722 whole entry, looked up, the tested form may be a part): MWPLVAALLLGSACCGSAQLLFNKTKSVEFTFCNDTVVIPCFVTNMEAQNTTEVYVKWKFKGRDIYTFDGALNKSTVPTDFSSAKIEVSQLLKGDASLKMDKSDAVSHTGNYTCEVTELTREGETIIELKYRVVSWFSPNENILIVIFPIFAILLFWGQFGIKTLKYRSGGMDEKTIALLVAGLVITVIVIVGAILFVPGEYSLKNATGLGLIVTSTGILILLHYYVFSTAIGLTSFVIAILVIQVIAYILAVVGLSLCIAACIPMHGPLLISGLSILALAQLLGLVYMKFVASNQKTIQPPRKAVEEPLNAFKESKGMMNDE
Parathyroid hormone/parathyroid hormone-related peptide receptor (Homo sapiens), sequence (Q03431 whole entry, looked up): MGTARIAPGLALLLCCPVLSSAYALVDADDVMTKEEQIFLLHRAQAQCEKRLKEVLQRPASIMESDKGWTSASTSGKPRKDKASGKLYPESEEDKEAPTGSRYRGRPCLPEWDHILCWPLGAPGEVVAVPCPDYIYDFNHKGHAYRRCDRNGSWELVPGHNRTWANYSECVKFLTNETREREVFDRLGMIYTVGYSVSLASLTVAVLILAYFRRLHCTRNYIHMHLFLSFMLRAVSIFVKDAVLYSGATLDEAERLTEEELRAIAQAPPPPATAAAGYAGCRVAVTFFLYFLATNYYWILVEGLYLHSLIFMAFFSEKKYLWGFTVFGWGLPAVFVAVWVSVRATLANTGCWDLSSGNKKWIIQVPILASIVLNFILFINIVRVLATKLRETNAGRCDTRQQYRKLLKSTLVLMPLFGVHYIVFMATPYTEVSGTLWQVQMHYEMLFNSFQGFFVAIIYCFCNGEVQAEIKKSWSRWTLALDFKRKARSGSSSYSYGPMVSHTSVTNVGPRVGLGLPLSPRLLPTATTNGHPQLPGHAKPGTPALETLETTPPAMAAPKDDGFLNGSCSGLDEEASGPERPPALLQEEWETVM
N-terminal Xaa-Pro-Lys N-methyltransferase 1 (Homo sapiens), sequence (Q9BV86 whole entry, looked up): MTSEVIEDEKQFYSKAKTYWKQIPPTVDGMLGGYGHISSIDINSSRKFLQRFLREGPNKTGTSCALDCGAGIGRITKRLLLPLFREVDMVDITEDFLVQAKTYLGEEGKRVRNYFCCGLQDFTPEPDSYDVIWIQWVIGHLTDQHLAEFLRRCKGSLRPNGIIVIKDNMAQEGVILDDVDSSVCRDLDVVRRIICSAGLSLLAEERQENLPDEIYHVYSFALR
Furin (Homo sapiens), sequence (P09958 whole entry, looked up): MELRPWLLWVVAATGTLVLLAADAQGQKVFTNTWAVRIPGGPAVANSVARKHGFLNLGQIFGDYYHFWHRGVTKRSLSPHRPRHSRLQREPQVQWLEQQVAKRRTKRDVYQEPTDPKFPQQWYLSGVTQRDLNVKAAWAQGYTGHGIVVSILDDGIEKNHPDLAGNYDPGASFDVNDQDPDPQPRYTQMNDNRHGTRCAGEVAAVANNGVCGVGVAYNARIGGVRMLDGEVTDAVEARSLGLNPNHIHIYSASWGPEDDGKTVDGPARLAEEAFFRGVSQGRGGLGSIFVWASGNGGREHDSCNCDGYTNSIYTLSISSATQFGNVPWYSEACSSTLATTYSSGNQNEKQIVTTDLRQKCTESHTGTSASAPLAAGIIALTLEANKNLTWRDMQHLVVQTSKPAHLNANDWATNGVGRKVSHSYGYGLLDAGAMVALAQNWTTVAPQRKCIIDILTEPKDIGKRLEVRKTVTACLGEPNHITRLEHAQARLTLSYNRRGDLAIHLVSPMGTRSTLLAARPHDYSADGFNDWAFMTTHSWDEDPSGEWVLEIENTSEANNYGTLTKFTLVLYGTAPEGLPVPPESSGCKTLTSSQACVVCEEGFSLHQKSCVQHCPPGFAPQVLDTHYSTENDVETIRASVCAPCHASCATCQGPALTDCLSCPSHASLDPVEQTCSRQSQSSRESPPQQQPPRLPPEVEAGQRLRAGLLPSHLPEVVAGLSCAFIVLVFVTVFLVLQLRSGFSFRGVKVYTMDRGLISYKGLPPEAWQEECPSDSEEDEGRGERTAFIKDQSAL

CCCn1c(=O)c2[nH]c(C3CCCC3)nc2n(CCC)c1=O
inactive: [1] | [2] | [3] | [4] | [5] | [6]

Cc1ccccc1/C=C/C1=NCCN1
inactive: [1] | [7] | [3] | [6]

CC(C)(C)NCC(O)COc1cccc2[nH]c(=O)[nH]c12 (centres undefined)
inactive: [1] | [2] | [3] | [4] | [5] | [6]

NCCCCN=C(N)N
inactive: [1] | [2] | [3] | [4] | [5] | [6]

CC(=O)/C(C)=N/O
inactive: [1] | [2] | [4] | [5] | [6]

COc1ccccc1N1CCN(CCCNc2c(C)c(=O)n(C)c(=O)n2C)CC1
not listed: [5] | [6] | [7]
inactive: all other assays above

CCCC(=O)NCCc1c2n(c3ccc(OC)cc13)CCCc1ccccc1-2
inactive: [1] | [2] | [3] | [4]
active: [6] 26.7 µM

CC(N)(Cc1ccc(O)c(O)c1)C(=O)O (centres undefined)
active: [5] 56.2 µM
inactive: [1] | [2] | [3] | [4] | [6]

O=c1onc2cnc3ccccc3n12
active: [5] 56.2 µM | [6] 26.7 µM
inactive: [1] | [7] | [3]

CC(=O)SC1CC2=CC(=O)CC[C@]2(C)C2CC[C@@]3(C)C(CC[C@@]34CCC(=O)O4)C12 (some centres undefined)
inactive: [1] | [2] | [3] | [4] | [5]

Nc1nc2[nH]c(=O)cnc2c(=O)[nH]1
inactive: [1] | [2] | [3] | [4]
active: [5] 56.2 µM | [6] 13.4 µM

CCCCCCC/C=C\CCCCCCCCC(=O)O
inactive: [1] | [2] | [3] | [4] | [5]

CC(C)NC[C@H](O)COc1cccc2ccccc12
inactive: [1] | [2] | [3] | [4]

CC1CNCCN1S(=O)(=O)c1cccc2cnccc12 (centres undefined)
inactive: [1] | [2] | [3] | [4] | [5]

COc1ccc(CCN(C)CCc2ccc(OC)c(OC)c2)cc1OC
inactive: [1] | [2] | [3] | [5] | [6]

COc1ccc2c(c1)c(CC(=O)O)c(C)n2C(=O)c1ccccc1
inactive: [1] | [2] | [3] | [4] | [5]

CC1CCN=C(N)S1 (centres undefined)
inactive: [1] | [2] | [3] | [4] | [5] | [6]

O=c1[nH]c(=S)[nH]c(-c2ccccc2)c1Cc1c(O)ccc2ccccc12
active: [5] 79.4 µM | [6] 7.52 µM
inactive: [1] | [2] | [4] | Furin (Homo sapiens)

Cc1cccc(C)c1OCC(N)C(C)C (centres undefined)
active: [5] 50.1 µM
inactive: [1] | [2] | [3] | [4] | [6]

CC(C)Cn1c(=O)n(C)c(=O)c2[nH]cnc21
inactive: [1] | [2] | [3] | [5] | [6]

CN1CCN(c2nc3cc(C(F)(F)F)ccc3n3cccc23)CC1
inactive: [1] | [7]
active: [5] 39.8 µM

O=c1[nH]c2ccccc2c2ccccc12
inactive: [1] | [2] | [3] | [4]
active: [6] 26.7 µM

O=[N+]([O-])c1cccc2c(Br)[nH]nc12
inactive: [1] | [7] | [3] | [6]

CN[C@H](CC(=O)O)C(=O)O
inactive: [1] | [7] | [3] | [5] | [6]

N#CC(C#N)=C(N)/C(C#N)=C/c1ccc(O)cc1
inactive: [1] | [7] | [3] | [6]

O=C(O)c1ccccc1Nc1ccccc1
inactive: [1] | [7] | [3] | [6]

Cn1c(=O)c2[nH]c(-c3ccc(S(=O)(=O)O)cc3)nc2n(C)c1=O
active: [8] 6.81 µM
